This note sets out measurements from PubChem BioAssay AID651 (University of Pittsburgh Molecular Library Screening Center, 2007).

Screen size: about 1,000 compounds; about 390 (39%) were called active. Another 8% or so got no clear call; they are omitted. Cut-off read from the data, not from the text of the source: active = inhibition above about 48%; inconclusive = no clear call, values can overlap the other calls; inactive = below that. Only a sample is shown.

The target in this experiment is Gag-Pol polyprotein (Human immunodeficiency virus type 1 group M subtype B (isolate HXB2)) (UniProt P04585). Description: HIV-1 RT RNase H inhibitors, retest, confirmation, biochemical (AID 651). Conditions: Recombinant RT RNase H, fluorescent RNA/DNA duplex cleavage; at 10 µM; active compounds read high.
Regarding `Cc1cccc(-n2c(N)c(C(=O)N3CCN(C)CC3)sc2=S)c1`, the inhibition is 67% (active).
Regarding `Nc1ccc(-c2nnc(-c3ccc(-c4ccccc4)cc3)o2)cc1`, the inhibition was 63.3% (active).
The figure for `COc1ccc(Cc2nnc(NC(=O)Cc3cccs3)s2)cc1` is 22.2% (inactive).
On to `COc1ccc(OC)c(Nc2nc(-c3ccc(O)c(O)c3)cs2)c1`, for which the inhibition was 77.2% (active).
Turning to `CCCC(=O)N1CCc2[nH]c3ccccc3c2C1`, the inhibition was -2.83% (inactive).
As to `CCOc1ccc2[nH]c(=O)c(CN(CCCO)C(C)=O)cc2c1`, the inhibition is 15.8% (inactive).
For `CCc1nnc(NC(=O)CSc2nnc(COc3ccc(C#N)cc3)n2-c2ccccc2)s1`, the inhibition was 19.2% (inactive).
The figure for `COC(=O)N(c1ccc(OC)cc1)P1(=S)OCCC(C)O1` (stereo not given) is 57.7% (active); for `CCN(CC)S(=O)(=O)c1ccc2nc(COC(=O)c3n[nH]c4ccccc34)[nH]c2c1` it is 29.7% (inactive).
With `CCCCOC(=O)CNc1nnc(SCC(=O)OCC)[nH]c1=O`, the inhibition is 43.7% (inactive).
The figure for `COc1ccc(CCn2c(=N)c(C(=O)NCc3ccco3)cc3c(=O)n4cccc(C)c4nc32)cc1` is 1.96% (inactive).
Consider `c1ccc(Cc2nn3c(Cn4cnc5ccccc54)nnc3s2)cc1`, for which the inhibition is 59.7% (active).
As to `CCC1=[N+]([O-])C(C)(/C(C)=N\O)N(O)C1(C)C` (stereo not given), the inhibition was 32% (inactive).
On to `CCc1c(C)[nH]c(=S)c(C#N)c1C`, for which the inhibition is -2.67% (inactive).
The same measure for `CCN(CC)c1ccc2oc(=O)c(C)nc2c1`: 0.308% (inactive).
For the compound `Cc1ccc(-n2c(N)c(C(=O)N3CCOCC3)sc2=S)c(C)c1`, the inhibition is -4.07% (inactive).
For the compound `COc1cc(C(=O)Nc2oc(-c3ccccc3)c(-c3ccccc3)c2C#N)cc(OC)c1OC`, the inhibition is 53.6% (active).
Regarding `CC1CCc2c(sc(NC(=O)c3ccc(Cn4cc(Br)cn4)o3)c2C(N)=O)C1` (stereo not given), the inhibition was 59.9% (active).
The same measure for `Cc1ccnc(N2CCCC(C(=O)Nc3cc(F)ccc3C)C2)n1` (stereo not given): 9.38% (inactive); for `Cc1cc(C(F)(F)F)nn1-c1nc(-c2ccco2)cc(C(F)(F)F)n1`: 38% (inactive).
As for `CCOC(=O)c1sc(=S)n2c1[nH]c(=O)c1ccc(C(=O)OC)cc12`, the inhibition is 73.8% (active).
For the compound `c1ccc(CSc2nnc(-c3ccco3)c(-c3ccco3)n2)cc1`, the inhibition is 42.2% (inactive).
With `O=C(Nc1cc(N2CCOCC2)ncn1)NC1(C(F)(F)F)Oc2ccc(Cl)cc2O1` (stereo not given), the inhibition was -8.24% (inactive).
For the compound `CCCCCn1c(SCCC(C)C)nc2c1c(=O)[nH]c(=O)n2C`, the inhibition is 17.3% (inactive).
Take `Clc1ccccc1CSc1nnc(-c2ccco2)c(-c2ccco2)n1`: the inhibition is 18.5% (inactive).
The same measure for `Cc1ccc2c(c1)sc1ncc(NC(=O)c3ccccc3)c(=O)n12`: 46.4% (inactive); for `CCCc1nc2ccccc2c(=O)n1/N=C/c1ccc(O)c(O)c1`: 74.1% (active); for `CN(c1ccccc1)c1ccc(/C=c2\s/c(=C(/C#N)C(=O)C(C)(C)C)n(Cc3ccco3)c2=O)cc1`: 50.5% (active).
Turning to `Cc1noc(C)c1CSc1nc2cc(S(=O)(=O)N3CCOCC3)ccc2o1`, the inhibition is 61% (active).
Consider `Cc1csc(NC(=O)NC2(C(F)(F)F)Oc3ccccc3O2)n1`, for which the inhibition was 33.8% (inactive).
For `COc1ccc(N2C(=O)CN=C2Nc2cccc(C)c2C)cc1OC`, the inhibition is 42.9% (inactive).
With `Fc1ccc(-c2nnc3sc(-c4ccc5c(c4)OCO5)nn23)cc1`, the inhibition was 94.9% (active).
`Fc1ccc(-c2ccc(-c3nn4c(-c5ccco5)nnc4s3)o2)cc1`: the inhibition is 48.4% (active).
The figure for `CCC(C)(C)NC(=O)C(c1cccn1C)N(Cc1ccc(C)cc1)C(=O)Cn1nnc2ccccc21` (stereo not given) is -5.01% (inactive); for `Cc1nc(C)c(C(=O)Nc2cccc(C)c2C)o1` it is 14.1% (inactive); for `O=C(NCc1ccccn1)c1ccc2nc(-c3ccco3)c(-c3ccco3)nc2c1` it is 2.46% (inactive).
Consider `CCC(C)Sc1nc2c(c(=O)[nH]c(=O)n2C)n1CC(O)COc1cccc2ccccc12` (stereo not given), for which the inhibition is 68.7% (active).
For the compound `NC(=O)Cn1c(=O)oc2ccccc21`, the inhibition was 35.5% (inactive).
On to `COC(=O)Nc1nc2ccc(Sc3ccccc3)cc2[nH]1`, for which the inhibition was 33.9% (inactive).
Regarding `O=C(Nc1nc(-c2ccncc2)cs1)C1COc2ccccc2O1` (stereo not given), the inhibition is 69.2% (active).
With `COc1ccc(Nc2oc(-c3ccccc3Cl)nc2C#N)cc1`, the inhibition is 3.03% (inactive).
On to `CCCc1nnc(NC(=O)CN2C(=O)c3ccccc3S2(=O)=O)s1`, for which the inhibition was 60.4% (active).
Turning to `Cc1ccnc(-n2sc3ccccc3c2=O)n1`, the inhibition was 60% (active).
On to `COC(=O)C1=C(C)NC2=C(C(=O)c3ccccc32)C1c1ccc(-c2ccc(C(=O)O)cc2)o1` (stereo not given), for which the inhibition was 5.29% (inactive).
Regarding `CC(C)C1N=C2c3ccccc3N=C(SCC(=O)c3ccc(O)c(O)c3)N2C1=O` (stereo not given), the inhibition is 64.7% (active).
On to `Cc1ccc(-n2nc(-c3ccco3)cc2C(=O)NCc2cccnc2)cc1`, for which the inhibition is -3.12% (inactive).
The figure for `CCOC(=O)N1CCN(CC(=O)c2ccc3c(c2)CCN3)CC1` is 15.5% (inactive); for `CC(C)CNC(=O)C1CCCN(S(=O)(=O)c2ccc(-n3cnnn3)cc2)C1` (stereo not given) it is 40.6% (inactive).
The same measure for `COc1cccc(-c2nnc(NC(=O)c3ccc(S(=O)(=O)N(CC(C)C)CC(C)C)cc3)o2)c1`: 74.9% (active); for `Cc1ccc2cccc(O)c2[n+]1[O-]`: 43.9% (inactive).

Broadly, the inhibition is the drop in the measured response relative to a control, in per cent.
